Compound activity (PubChem BioAssay)
Sampled rows, rich in hits. Any-hit rate of the full collection: about 0.85%.
CtBP-E1A inh – CtBP/E1A binding inhibition. actives 0.49% (n = 340,000). AID 651724. AlphaScreen GST-E1A/His-CtBP binding, 1536-well; stronger effect = lower value. activity change, % (concentration not given with the values); note: % is set by controls: 0 for no effect and ±100 for the full control effect
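GST-E1A and His-tagged CtBP (125 nM each as 5X stock) were preincubated with pin-transferred compound for 2 h at 37 °C in the dark, then glutathione donor and nickel acceptor beads were added for 1 h before AlphaScreen reading.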
TSHR antagonist – blocks TSH signaling through the human TSH receptor; P16473; activity change, negative = inhibition, % at 11.5 µM; actives 0.2% (n = 330,000); TSHR-expressing cells, TSH-stimulated cAMP HTRF, 2 h; stronger effect = lower value;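 active = activity change below a set negative limit, meaning inhibition stronger than a set level, cut at about -70% in these data; inconclusive = activity change between two set negative limits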; note: % is set by controls: 0 for no effect and ±100 for the full control effect
Target sequence (P16473 whole entry, looked up): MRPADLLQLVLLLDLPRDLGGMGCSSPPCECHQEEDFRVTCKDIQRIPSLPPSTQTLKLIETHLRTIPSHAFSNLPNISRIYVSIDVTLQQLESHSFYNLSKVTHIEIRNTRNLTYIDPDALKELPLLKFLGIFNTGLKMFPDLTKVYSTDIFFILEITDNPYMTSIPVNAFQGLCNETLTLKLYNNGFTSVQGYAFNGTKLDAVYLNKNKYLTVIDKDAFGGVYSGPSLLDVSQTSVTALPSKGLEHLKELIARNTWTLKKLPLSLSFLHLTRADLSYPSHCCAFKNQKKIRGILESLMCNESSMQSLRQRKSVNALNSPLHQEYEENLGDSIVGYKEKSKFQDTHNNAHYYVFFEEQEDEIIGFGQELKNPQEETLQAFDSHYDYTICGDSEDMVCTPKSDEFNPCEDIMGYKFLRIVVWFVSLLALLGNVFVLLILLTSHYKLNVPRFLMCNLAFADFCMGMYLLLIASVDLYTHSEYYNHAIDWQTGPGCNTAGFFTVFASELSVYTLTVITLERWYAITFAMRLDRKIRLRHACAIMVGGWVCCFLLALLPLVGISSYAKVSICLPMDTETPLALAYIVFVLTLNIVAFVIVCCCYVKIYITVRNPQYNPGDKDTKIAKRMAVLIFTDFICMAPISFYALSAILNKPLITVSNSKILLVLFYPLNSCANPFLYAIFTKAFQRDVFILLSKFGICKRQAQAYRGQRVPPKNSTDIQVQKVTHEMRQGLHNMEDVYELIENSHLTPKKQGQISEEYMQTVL
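Cell-based HTRF cAMP assay; TSHR cells + compound, TSH EC80 (4nM final), 2 h, 37 deg C. Lysis with anti-cAMP cryptate and cAMP-d2, 30 min RT, read 665/620 nm.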
Six1-Eya2 inh – inhibitors of human Six1/Eya2 interaction. Q15475+O00167. AlphaScreen GST-Six1/His-Eya2 binding, biochemical; stronger effect = lower value. activity change, % (test concentration not listed). actives 0.56% (n = 360,000). AID 651725; note: % is set by controls: 0 for no effect and ±100 for the full control effect
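AlphaScreen with GST-Six1 and His-Eya2 (5X mix: 250 nM and 500 nM), glutathione donor and nickel acceptor beads; buffer 50 mM Tris pH 8.0, 300 mM NaCl, 1 mM TCEP; 1 h at 37 C in the dark.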
Chronic BCR inh – blocks chronic active B-cell receptor signaling; AID 493014; ABC-DLBCL IkBa-CBG/CBR reporter, luminescence ratio, 4 h; actives 0.05% (n = 340,000); Potency, µM (series often up to 46.1 µM), for the others: top-dose activity change, negative = inhibition, most hits filed as inhibitors; active = well fitted inhibition curve with a large enough effect in the signal ratio, with a control signal flat, not every such curve was filed as active; inconclusive = small, poorly fitted or top-dose-only effect, or effect the other way, or a change in a side signal; the % refers to the signal ratio;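 note: potency is the fitted concentration of half-maximal effect; plate controls were basal doxycycline-induced cells for no effect and cells given 10 µM MG132 for full effect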
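TMD8 human ABC-DLBCL cells with doxycycline-inducible IκBα–green luciferase fusion and unfused red luciferase, in 0.5% FBS medium; compounds up to 46 uM, 4 h at 37C. Green/red luminescence ratio, filter-overlap corrected, fitted to concentration-response curves.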
S-ASM inh – inhibitors of human secretory acid sphingomyelinase; actives 0.006% (n = 340,000); P17405; placental ASM, HMU-PC fluorogenic substrate, 60 min; AID 504937; Potency, µM (top dose mostly 57.5 µM), for the others: at the highest dose activity change, negative = inhibition, usual class: inhibitors; active = well fitted inhibition curve with a large enough effect; inconclusive = small, poorly fitted or top-dose-only effect; inactive = no such curve, though single readings can be large or run the other way; note: potency is the fitted concentration of half-maximal effect
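qHTS format. ASM enzyme prepared from human placenta hydrolyses the fluorogenic substrate HMU-PC0 (9 uM final) over 60 min at 37 °C after a 10 min compound preincubation.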
* = called active by the depositor; i = inactive; u = inconclusive; x = not tested or not shown; [ ] = dose if it differs, or a comment. Cut-off read from the data, not from the text of the source, unless noted: active = activity change below about -65%; inconclusive = mostly about -30% to -63%; inactive = weaker than that.

SMILES	CtBP-E1A inh	TSHR antagonist	Six1-Eya2 inh	Chronic BCR inh	S-ASM inh
CC(C)(C)NC(=O)C(c1ccc(O)cc1)N(Cc1ccccc1)C(=O)CCC(=O)Nc1nccs1 (stereo not drawn)	2.0	-98.0*	0.2	4.9%	-3.5%
Cc1cc(C)c(NC(=O)CSc2nc3ncc(Br)cc3[nH]2)c(Cl)c1	-3.4	2.0	0.8	5.1%	-0.4%
COc1ccc(C(=O)NCc2ccc3c(c2)CCN3C(=O)c2ccc(C)cc2)cc1	x	x	x	8.6%	x
CC(C)Oc1ccccc1/C=N/Nc1ccccc1[N+](=O)[O-]	-75.8*	-11.1	-72.1*	u	-19.8%
COc1ccc(C(=O)NCC(c2ccco2)S(=O)(=O)c2cccs2)cc1 (stereo not drawn)	x	x	x	1.7%	x
Cc1cccc(C)c1NC(=O)c1cc(S(=O)(=O)N2CCc3ccccc3C2)ccc1F	x	x	x	11.8%	x
CCOc1cc(/C=N/NC(=O)c2c(-c3ccccc3)noc2C)ccc1O	-3.9	14.4	-15.8	-6.9%	7.2%
Oc1c(Cl)cc(Cl)cc1CNc1ccccn1	u	-3.2	-72.4*	u	-0.6%
COc1ccc(C(=O)Nc2nc3ccc(OC)cc3s2)cc1	-72.3*	-7.1	u	u	-3.2%
COc1ccc(Cn2c(=O)c3[nH]cnc3n(-c3ccccc3C)c2=O)cc1	4.8	5.8	-0.4	15.8µM*	1.7%
COc1ccc(-c2nc3sc(CCNC(=O)c4cc(Cl)ccc4OC)c(C)n3n2)cc1	x	x	x	-1.9%	x
CCC(C)NC(=O)CSc1nc2cc3c(cc2c(=O)n1CCCCCC(=O)NCc1ccc2c(c1)OCO2)OCO3 (stereo not drawn)	x	x	x	6.9%	x
Cc1cccc2c1NC(=O)C2(c1ccc(O)cc1)c1ccc(O)cc1	-9.0	-81.5*	8.1	-18.7%	-11.7%
O=C(Nc1nc(-c2ccccn2)cs1)c1ncc(Cl)c(Cl)c1Cl	-74.5*	-21.4	u	u	-3.6%
NNC(=O)c1cc2sccc2s1	-5.4	-5.7	-2.8	17.8µM*	-3.6%
Cc1ccc(-n2ncc3c(NC4CCCCCC4)ncnc32)cc1	x	x	x	4.3%	x
CCOc1ccc(N(CC(=O)NCc2ccc(OC)cc2)C(=O)CCC(=O)Nc2nccs2)cc1	-9.3	-4.3	2.9	-0.7%	1.2%
Cc1ccc2nc(-c3ccccn3)c(Nc3ccccc3C)n2c1	-90.8*	-7.6	u	-2.9%	-2.3%
O=c1[nH]c(-c2ccccn2)nc2ccccc12	-89.3*	-0.9	-91.1*	u	-4.1%
Cc1cc(C(=O)N/N=C/c2cccc([N+](=O)[O-])c2O)n[nH]1	x	6.7	-91.2*	-0.1%	-3.0%
CCOc1ccc(OCc2ccc(C(=O)N/N=C(\C)c3ccccn3)cc2)cc1	u	-8.6	u	u	1.8%
O=C(NC(=S)NNC(=O)c1ccccc1O)c1cccnc1	x	-9.6	-89.9*	u	-1.7%
O=C(N/N=C/c1ccccn1)c1ccc(Br)cc1	-65.2*	8.0	u	u	0.5%
Cc1c(C(=O)N(C)C)sc2c1c(=O)n(-c1ccc(Cl)c(Cl)c1)c(=O)n2Cc1ccc(F)cc1	x	x	x	-19.9%	x
O=C(CSc1n[nH]c(-c2ccncc2)n1)Nc1ccc(F)cc1	0.0	-6.1	0.7	-1.2%	-1.0%
SMILES	CtBP-E1A inh	TSHR antagonist	Six1-Eya2 inh	Chronic BCR inh	S-ASM inh
CSCCC(=O)Nc1nc(-c2ccccn2)cs1	-3.8	-0.1	-71.4*	u	10.7%
CCCc1nnc2n1N=C(c1ccc(OC)c(OC)c1)CS2	-12.6	-9.5	-27.6	13µM*	3.7%
COc1cc(C2NC(=O)NC(C)=C2C(=O)OCc2ccccc2)ccc1O (stereo not drawn)	5.3	9.0	-27.0	-20.7%	2.7%
Cc1ccc(C)c(-n2cc(-c3ccccc3)nc2SCC(=O)Nc2ccccc2)c1	x	x	x	19.3%	x
C=CCNC(=S)NNC(=O)COc1cccc(Cl)c1	-0.5	9.3	-2.1	17.8µM*	-1.3%
N#Cc1cc([N+](=O)[O-])c2sc(C(N)=O)[n+]([O-])c2c1	x	-22.0	x	x	x
COC(=O)C1=C(C)N(Cc2ccccc2)C(=S)N[C@H]1CCc1ccccc1	x	-16.3	x	36.5%	x
COc1ccc(C(NC(C)=O)c2ccc3cccnc3c2O)c(OC)c1 (stereo not drawn)	u	2.3	u	-12.2%	-1.3%
COc1cc(Br)c(/C=C/c2ccc3cccc(O)c3n2)cc1OC	x	0.9	0.0	u	5.1%
O=C(O)c1cccc(NC(=S)N/N=C/c2cccc(O)c2)c1	-6.8	20.7	-0.5	u	0.6%
CCOc1ccc(CN2C(=O)c3ccccc3Sc3ccc(C(=O)OC)cc32)cc1	x	x	x	-10.7%	x
CCOC(=O)N1CCN(/[N+]([O-])=N/Oc2ccc([N+](=O)[O-])cc2[N+](=O)[O-])CC1	x	-22.1	x	x	x
COc1ccc(C(C(=O)NC(C)(C)C)N(CCc2ccccc2)C(=O)CCC(=O)Nc2cc(C)on2)cc1 (stereo not drawn)	-8.7	-105.7*	-17.9	10.0%	-1.3%
O=C(NC(O)C(=O)c1ccccc1)c1ccccn1 (stereo not drawn)	11.1	-35.6	0.5	u	-2.2%
Cc1ccc(S(=O)(=O)C(CNC(=O)C(=O)NCCc2ccccc2)c2cccs2)cc1 (stereo not drawn)	x	x	x	3.1%	x
Brc1ccc(-c2nn3c(-c4ccccn4)nnc3s2)o1	-78.2*	-2.6	-76.9*	u	27.6%
Cc1ccc(S(=O)(=O)CCC(=O)c2cccc([N+](=O)[O-])c2)cc1	-0.8	-104.7*	-20.0	u	3.6%
CCOC(=O)N1CCc2c(sc(NCc3ccc(N(C)C)cc3)c2C(=O)Nc2ccccc2OCC)C1	x	x	x	-2.8%	x
O=C(COc1ccccc1)N1CCN(S(=O)(=O)c2cccs2)CC1	-3.8	-8.8	1.7	u	0.7%
CC(=O)OCC1OC(Sc2cccc3cccnc23)C(OC(C)=O)C(OC(C)=O)C1OC(C)=O (stereo not drawn)	-85.3*	-1.2	-85.2*	-2.4%	1.1%
NC(=O)CSc1nnc(-c2ccc(O)cc2)n1Cc1ccco1	-89.8*	1.7	-87.1*	-1.4%	-0.9%
Cc1onc(-c2ccccc2)c1NC(=O)N(CCC(=O)O)Cc1ccccc1	10.0	1.4	10.3	-0.1%	2.3%
COc1cccc(NC(=O)c2ccc(NC(=O)C3CC(=O)OC34CCCCC4)cc2)c1 (stereo not drawn)	-80.1*	9.6	u	u	-18.0%
C(=N\Nc1nc2ccccc2[nH]1)/c1ccncc1	-2.4	-87.8*	-9.9	u	-2.4%
COC(=O)c1ccc(OCC2c3cc(OC)c(OC)cc3CCN2C(=O)Cc2ccc(OC)cc2)cc1 (stereo not drawn)	x	x	x	-8.9%	x
Cc1ccc(-n2ncc3c(NCCC4=CCCCC4)ncnc32)cc1	x	x	x	19.0%	x
c1ccc(-c2nc3c(ccc4ccccc43)[nH]2)nc1	-14.0	-18.8	-6.8	9.1%	4.0%
O=[N+]([O-])c1ccc(N=Nc2ccc(O)cc2O)cc1	5.0	-74.0*	4.0	u	1.6%
